# Reference: PubChem BioAssay (EPA / NIEHS)
# Several values for one entry are separate records, joined by “and”; a condition that tells them apart may be missing. Equal entries are not always repeated. Records with an inconclusive call do not appear. More than one record can exist for a structure, and the calls need not agree. Activity calls are given as the source filed them. How the source made its calls: active means hit-call score of the fitted dose curve at least 0.9, where 1 is the maximum; inconclusive means response in the unintended direction; inactive means score below 0.9.
# What was measured:
# [1] = molecular target: human MET Proto-Oncogene, Receptor Tyrosine Kinase (MET), MET (gene 4233) (UniProt P08581); experiment: NVS_ENZ_hMet: NovaScreen (NVS) Enzymatic Assay for human MET Proto-Oncogene, Receptor Tyrosine Kinase (MET) (AID 2283180)
# Outline: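 Cell-free MET kinase assay using recombinant protein and fluorescent substrate, with mobility-shift separation; read 1 h after dosing. Primary duplicate at 25 uM; actives in singleton concentration-response to 50 uM maximum. Signal loss versus DMSO.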
# [2] = molecular target: human Matrix Metalloproteinase-3 (MMP3), MMP3 (gene 4314) (UniProt P08254); experiment: NVS_ENZ_hMMP3: NovaScreen (NVS) Enzymatic Assay for human Matrix Metalloproteinase-3 (MMP3) (AID 2283185)
# Outline: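 Cell-free recombinant human MMP3 activity, fluorescence intensity read 1 h after dosing. Primary screen duplicate at 25 uM, actives retested in concentration series; loss of signal vs DMSO baseline.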
# [3] = molecular target: human p21 Activated Kinase 4 (PAK4), PAK4 (gene 10298) (UniProt O96013); experiment: NVS_ENZ_hPAK4: NovaScreen (NVS) Enzymatic Assay for human p21 Activated Kinase 4 (PAK4) (AID 2283189)
# Outline: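 Cell-free recombinant human PAK4 activity assay; fluorescent substrate and product separated by electrophoretic mobility shift, read 1 h after dosing. Initially tested in duplicate at 25 uM, relative to DMSO baseline.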
# [4] = molecular target: human Matrix Metalloproteinase-1 (MMP1), MMP1 (gene 4312) (UniProt P03956); experiment: NVS_ENZ_hMMP1: NovaScreen (NVS) Enzymatic Assay for human Matrix Metalloproteinase-1 (MMP1) (AID 2283181)
# Procedure: NVS_ENZ_hMMP1 is a biochemical, single-readout assay that uses extracted gene-proteins in a cell-free assay. Measurements were taken 1 hour after chemical dosing in a 96-well plate.NVS_ENZ_hMMP1 is one of one assay component(s) measured or calculated from the NVS_ENZ_hMMP1 assay. It is designed to make measurements of enzyme activity, a form of enzyme reporter, as detected with fluorescence intensity signals by Fluorescence technology.Data from the assay component NVS_ENZ_hMMP1 was analyzed into 1 assay endpoint. This assay endpoint, NVS_ENZ_hMMP1, was analyzed in the positive analysis fitting direction relative to DMSO as the negative control and baseline of activity. Using a type of enzyme reporter, loss-of-signal activity can be used to understand changes in the enzymatic activity as they relate to the gene MMP1. Furthermore, this assay endpoint can be referred to as a primary readout, because this assay has produced multiple assay endpoints where this one serves a enzymatic activity function. To generalize the intended target to other relatable targets, this assay endpoint is annotated to the protease intended target family, where the subfamily is matrix metalloproteinase.
# Binding assays used specific radioligands (tritiated, iodinated) with non-radioactive competitive displacement ligands in agonist or antagonist protocols (as indicated) and various reference compounds and inhibitors to titrate specific binding to receptors and transporters. Most enzyme assays (CYPs, kinases, phosphatases, proteases, HDACs) used recombinant protein and specific substrates (fluorescence mostly, some colorimetric and radioactive) and inhibitors, followed by a biochemical separation of substrate and product. All assays for the biochemical HTS were initially run in duplicate at a single concentration (10 uM for CYP450 assays and 25 uM for all others). […]
# [5] = molecular target: human NIMA (Never In Mitosis Gene A)-Related Kinase 2 (NEK2), NEK2 (gene 4751) (UniProt P51955); experiment: NVS_ENZ_hNEK2: NovaScreen (NVS) Enzymatic Assay for human NIMA (Never In Mitosis Gene A)-Related Kinase 2 (NEK2) (AID 2283188)
# Procedure: NVS_ENZ_hNEK2 is a biochemical, single-readout assay that uses extracted gene-proteins in a cell-free assay. Measurements were taken 1 hour after chemical dosing in a 384-well plate.NVS_ENZ_hNEK2 is one of one assay component(s) measured or calculated from the NVS_ENZ_hNEK2 assay. It is designed to make measurements of enzyme activity, a form of enzyme reporter, as detected with fluorescence intensity signals by Fluorescence and electrophoretic mobility shift technology.Data from the assay component NVS_ENZ_hNEK2 was analyzed into 1 assay endpoint. This assay endpoint, NVS_ENZ_hNEK2, was analyzed in the positive analysis fitting direction relative to DMSO as the negative control and baseline of activity. Using a type of enzyme reporter, loss-of-signal activity can be used to understand changes in the enzymatic activity as they relate to the gene NEK2. Furthermore, this assay endpoint can be referred to as a primary readout, because this assay has produced multiple assay endpoints where this one serves a enzymatic activity function. To generalize the intended target to other relatable targets, this assay endpoint is annotated to the kinase intended target family, where the subfamily is serine/threonine kinase. […]
# human MET Proto-Oncogene, Receptor Tyrosine Kinase (MET), MET (gene 4233), sequence (P08581 whole entry, looked up): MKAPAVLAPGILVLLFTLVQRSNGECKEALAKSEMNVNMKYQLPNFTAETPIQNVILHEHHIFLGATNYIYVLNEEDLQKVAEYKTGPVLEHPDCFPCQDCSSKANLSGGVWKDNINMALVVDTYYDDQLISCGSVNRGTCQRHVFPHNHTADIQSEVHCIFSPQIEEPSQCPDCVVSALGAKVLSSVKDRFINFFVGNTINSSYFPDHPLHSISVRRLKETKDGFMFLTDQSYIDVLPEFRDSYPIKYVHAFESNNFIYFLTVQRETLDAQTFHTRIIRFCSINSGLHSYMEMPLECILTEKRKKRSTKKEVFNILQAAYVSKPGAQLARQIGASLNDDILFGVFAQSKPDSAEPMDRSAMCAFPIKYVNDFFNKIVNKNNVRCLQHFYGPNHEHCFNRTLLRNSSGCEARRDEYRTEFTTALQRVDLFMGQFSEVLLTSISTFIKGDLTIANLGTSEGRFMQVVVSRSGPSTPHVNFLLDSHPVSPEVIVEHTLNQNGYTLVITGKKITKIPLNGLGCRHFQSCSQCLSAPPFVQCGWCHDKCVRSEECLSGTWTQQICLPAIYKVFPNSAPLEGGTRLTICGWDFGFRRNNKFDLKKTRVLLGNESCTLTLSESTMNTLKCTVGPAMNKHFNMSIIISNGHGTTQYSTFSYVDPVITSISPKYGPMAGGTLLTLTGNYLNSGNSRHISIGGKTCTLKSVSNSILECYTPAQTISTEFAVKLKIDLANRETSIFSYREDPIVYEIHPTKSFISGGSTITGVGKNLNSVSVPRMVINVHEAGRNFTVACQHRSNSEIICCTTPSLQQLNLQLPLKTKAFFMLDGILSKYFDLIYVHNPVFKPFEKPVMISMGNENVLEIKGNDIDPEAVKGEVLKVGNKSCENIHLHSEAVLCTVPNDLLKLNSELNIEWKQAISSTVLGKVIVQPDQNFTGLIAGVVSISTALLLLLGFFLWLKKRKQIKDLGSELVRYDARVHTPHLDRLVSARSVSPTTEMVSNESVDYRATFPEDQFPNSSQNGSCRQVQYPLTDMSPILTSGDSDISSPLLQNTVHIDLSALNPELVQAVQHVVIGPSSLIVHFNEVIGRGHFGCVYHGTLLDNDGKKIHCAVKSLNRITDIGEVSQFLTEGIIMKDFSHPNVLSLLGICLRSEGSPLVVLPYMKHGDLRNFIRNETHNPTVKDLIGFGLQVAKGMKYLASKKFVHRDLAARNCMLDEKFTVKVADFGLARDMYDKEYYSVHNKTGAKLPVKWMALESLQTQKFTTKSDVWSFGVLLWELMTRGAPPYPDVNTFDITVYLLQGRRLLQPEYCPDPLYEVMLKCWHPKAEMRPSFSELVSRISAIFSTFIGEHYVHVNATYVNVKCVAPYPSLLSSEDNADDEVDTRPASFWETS
# human Matrix Metalloproteinase-1 (MMP1), MMP1 (gene 4312), sequence (P03956 whole entry, looked up): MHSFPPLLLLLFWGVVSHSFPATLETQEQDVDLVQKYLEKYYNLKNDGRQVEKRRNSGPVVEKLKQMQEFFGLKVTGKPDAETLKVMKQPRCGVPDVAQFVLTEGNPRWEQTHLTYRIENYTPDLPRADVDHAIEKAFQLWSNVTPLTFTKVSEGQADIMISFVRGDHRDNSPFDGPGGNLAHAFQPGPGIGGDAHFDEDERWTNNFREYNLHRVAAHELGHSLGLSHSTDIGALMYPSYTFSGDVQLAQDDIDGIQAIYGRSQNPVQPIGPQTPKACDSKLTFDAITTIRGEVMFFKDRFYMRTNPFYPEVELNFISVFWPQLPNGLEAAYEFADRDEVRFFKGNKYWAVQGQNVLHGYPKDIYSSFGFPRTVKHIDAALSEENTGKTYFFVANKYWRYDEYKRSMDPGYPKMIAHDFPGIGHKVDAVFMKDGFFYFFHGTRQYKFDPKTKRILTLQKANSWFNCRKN
# human Matrix Metalloproteinase-3 (MMP3), MMP3 (gene 4314), sequence (P08254 whole entry, looked up): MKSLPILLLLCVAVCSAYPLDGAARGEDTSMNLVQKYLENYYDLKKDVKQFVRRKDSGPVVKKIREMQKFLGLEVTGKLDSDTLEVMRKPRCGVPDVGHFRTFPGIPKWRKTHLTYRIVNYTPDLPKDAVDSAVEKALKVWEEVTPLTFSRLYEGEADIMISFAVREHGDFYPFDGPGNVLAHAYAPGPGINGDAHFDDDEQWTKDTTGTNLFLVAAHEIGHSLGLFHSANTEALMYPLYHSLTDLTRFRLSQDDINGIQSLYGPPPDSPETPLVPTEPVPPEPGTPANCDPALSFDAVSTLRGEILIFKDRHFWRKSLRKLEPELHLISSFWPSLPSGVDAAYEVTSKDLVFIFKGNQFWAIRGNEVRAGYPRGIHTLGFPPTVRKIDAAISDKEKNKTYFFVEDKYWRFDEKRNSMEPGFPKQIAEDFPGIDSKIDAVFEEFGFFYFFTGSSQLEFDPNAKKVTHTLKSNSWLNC
# human NIMA (Never In Mitosis Gene A)-Related Kinase 2 (NEK2), NEK2 (gene 4751), sequence (P51955 whole entry, looked up): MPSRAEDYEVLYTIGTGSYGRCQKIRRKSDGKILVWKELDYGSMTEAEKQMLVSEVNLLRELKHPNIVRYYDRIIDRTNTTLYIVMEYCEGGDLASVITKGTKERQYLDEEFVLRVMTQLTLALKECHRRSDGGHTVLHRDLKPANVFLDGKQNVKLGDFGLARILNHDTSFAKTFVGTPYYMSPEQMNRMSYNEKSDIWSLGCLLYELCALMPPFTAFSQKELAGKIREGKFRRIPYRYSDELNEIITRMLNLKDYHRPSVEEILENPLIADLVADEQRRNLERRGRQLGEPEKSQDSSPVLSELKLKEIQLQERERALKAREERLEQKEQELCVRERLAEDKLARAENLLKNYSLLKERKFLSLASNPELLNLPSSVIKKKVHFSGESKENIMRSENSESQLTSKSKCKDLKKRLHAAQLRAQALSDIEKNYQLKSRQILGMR
# human p21 Activated Kinase 4 (PAK4), PAK4 (gene 10298), sequence (O96013 whole entry, looked up): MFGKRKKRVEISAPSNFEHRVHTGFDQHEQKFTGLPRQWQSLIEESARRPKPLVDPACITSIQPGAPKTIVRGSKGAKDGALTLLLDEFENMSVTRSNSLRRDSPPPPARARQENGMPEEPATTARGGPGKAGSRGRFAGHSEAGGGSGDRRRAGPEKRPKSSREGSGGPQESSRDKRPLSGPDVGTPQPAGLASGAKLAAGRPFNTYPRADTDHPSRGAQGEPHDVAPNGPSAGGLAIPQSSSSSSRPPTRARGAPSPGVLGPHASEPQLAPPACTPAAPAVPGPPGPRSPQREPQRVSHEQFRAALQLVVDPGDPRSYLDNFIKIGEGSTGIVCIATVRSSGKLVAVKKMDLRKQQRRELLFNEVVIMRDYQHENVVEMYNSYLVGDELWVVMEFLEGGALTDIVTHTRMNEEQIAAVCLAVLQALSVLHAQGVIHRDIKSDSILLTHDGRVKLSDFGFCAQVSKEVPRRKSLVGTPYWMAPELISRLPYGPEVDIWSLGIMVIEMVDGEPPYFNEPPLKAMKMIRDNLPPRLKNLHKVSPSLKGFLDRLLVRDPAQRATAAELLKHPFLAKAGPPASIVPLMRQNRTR
smiles,measurement,setting,value
O=S(=O)(O)C(F)(F)C(F)(F)C(F)(F)C(F)(F)C(F)(F)C(F)(F)C(F)(F)C(F)(F)F,AC50,[1],36.1 µM (active) and 40.4 µM (active)
same,AC50,[2],22.6 µM (active) [middle of 4 runs]
same,AC50,[3],25 µM (active)
O=C(O)C(F)(F)C(F)(F)C(F)(F)C(F)(F)C(F)(F)C(F)(F)C(F)(F)F,outcome,[1],inactive
CCCN(CCOc1c(Cl)cc(Cl)cc1Cl)C(=O)n1ccnc1,AC50,[4],13 µM (active)
Oc1ccc(Cl)cc1Cc1ccccc1,AC50,[4],6.03 µM (active)
same,outcome,[4],inactive
CC1(C)C(C=C(Cl)Cl)C1C(=O)OC(C#N)c1ccc(F)c(Oc2ccccc2)c1 (stereo not given),outcome,[5],inactive
N#Cc1c(Cl)c(Cl)c(Cl)c(C#N)c1Cl,outcome,[5],inactive
Oc1cc(Cl)ccc1Oc1ccc(Cl)cc1Cl,outcome,[3],inactive
